Bioassay records: PubChem, National Center for Advancing Translational Sciences (NCATS)
Only some compounds are listed: those with a hit (about 1.7% of all), similar ones and a draw of the others.
GLP-1R inv ag = GLP-1 receptor (human) inverse agonism. HEK293 GLP-1R CRE-luciferase, luminescence, 24 h; GLP-1R form is constitutively active. Potency, µM (top dose mostly 38.3 µM), for the others: top-dose activity change, negative = inhibition, most hits filed as inhibitors. 410,000 compounds, 1.6% hits; also: % is scaled to controls: 0 for no effect and ±100 for the full control effect; nearly all actives have a fitted effect of over 55% in size
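Luminescence readout: a drop in cAMP-driven luciferase signal flags inverse agonism at a constitutively active GLP-1R stably expressed in HEK293. Compound exposure lasted 24 hr at 37 deg C, 5% CO2.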
HEK293 tox = cytotoxicity in counter-screen for GLP-1R inverse agonists; Potency, µM (series often up to 38.3 µM), for the others: at the highest dose activity change, negative = inhibition, actives largely listed as inhibitors; HEK293 cAMP-luciferase reporter cells, luminescence, 24 h; AID 624418; 410,000 compounds, 0.13% hits;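 also: loss of luciferase light is scored as toxicity; % is scaled to controls: 0 for no effect and ±100 for the full control effect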
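Seeding density was 200 cells/uL; after overnight-length (12 h) culture, 23 nL compounds went on for 24 h at 37 °C. Readout used a luciferase detection reagent, luminescence taken after 12 min at room temperature.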
PTHR1 agonist = PTHR1 (human) receptor agonism; Potency, µM (top dose mostly 115 µM), for the others: top-dose activation, hits mostly activators; 410,000 compounds, 0.075% hits; HEK293 GP2 PTHR1 cells, GloSensor cAMP luminescence, 1 h; Q03431; also: nearly all actives have a fitted effect of over 55% in size
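HEK-293-derived GP2 cells expressing PTHR1 and a GloSensor cAMP reporter, 3,000/well, plated overnight, given luciferin plus IBMX (each 0.5 mM as added) for 1 h at 37 °C, then compound for 1 h at 37 °C. Luminescence was read after 15 min at room temperature.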
GLP-1R agonist = activates the human GLP-1 receptor; Potency, µM (doses to about 45.6 µM), inactives show top-dose activation, hits mostly activators; P43220; HEK293 GLP-1R CRE-luciferase, luminescence, 4-6 h; cells express a hypersensitive GLP-1R form; 380,000 compounds, 0.007% hits; also: % of control where 0% means no effect
* hit, by the source's call; i = inactive; ? = inconclusive; · = not tested or not shown; [ ] = dose if it differs, or a comment. Calls follow the shape of the dose curve; as a rule, active = well fitted curve in the direction sought with a large enough effect; inconclusive = small, poorly fitted or top-dose-only effect, or another doubt; inactive = no such curve, though single readings can be large; an effect the other way counts as inactive or inconclusive. Potency is read from the fitted curve at half-maximal effect.

SMILES	GLP-1R inv ag	HEK293 tox	PTHR1 agonist	GLP-1R agonist
CCOc1ccc(-c2cc(C(=O)Nc3ccc(C)c(NS(C)(=O)=O)c3)[nH]n2)c(C)c1	7.1µM*	?	-92%	-3%
CCOc1ccc(OC(=O)NC(c2ccccc2)C(Cl)(Cl)Cl)cc1 (stereo unspecified)	5%	2%	i	-16%
COc1ccc(Cl)cc1NC(=O)Cn1c(=O)c(-c2ccccc2NC(C)=O)nc2ccccc21	-2%	0%	?	·
COC(=O)[C@]1(Cc2ccccc2)N[C@H](c2ccc(-c3cccc(Cl)c3)c(OC)c2)[C@@H]2C(=O)N(C)C(=O)[C@@H]21	3.2µM*	-5%	i	4%
CCCN1CCN(CCCNC(=O)c2ccc3c(Cl)c4c(nc3c2)CCCC4)CC1	5µM*	?	i	11%
CCN(CC)c1cc2c(cc1F)c(=O)c(S(=O)(=O)c1cc(C)ccc1C)cn2Cc1ccccc1	3%	-6%	-7%	·
FC(F)c1nc2nc(Cl)c(Cl)nc2[nH]1	14µM*	-10%	-40%	10%
CCCCCCCCCCCCCCCC[N+](C)(C)CC	11µM*	-23%	-21%	-4%
CCCCCc1nc2sc3c(c2c(=O)n1NC(=O)c1ccc([N+](=O)[O-])cc1)CC(C)(C)OC3	10µM*	-10%	-27%	1%
CC(C)CN(CCCNC(=O)c1cc(-c2cccs2)nc2ccccc12)CC(C)C	?	-9%	-5%	1%
Cc1ccc(CN(Cc2ccco2)C(=O)c2cccc(C)c2)cc1	11µM*	1%	i	·
O=C(NCCCN1CCOCC1)c1ccc2c(c1)N(Cc1ccccc1)C(=O)c1ccccc1S2	?	-11%	i	-6%
COc1cc(OC)cc(C(=O)Nc2nc(CC(=O)NCc3ccccc3OC)cs2)c1	10µM*	?	-10%	-14%
Cc1cc(C)c2nc(N3CCC(C(=O)NCC4CCCO4)CC3)sc2c1 (stereo unspecified)	?	-2%	-16%	-1%
c1ccc(CCNc2nc(-c3ccccc3)cs2)cc1	·	·	·	12%
COc1cccc(NC(=O)CN(C)C(=O)c2cc(-c3ccco3)nc3ccccc23)c1	-26%	-7%	i	17%
COc1cccc(-n2cc(CN(C)Cc3nc(Cc4cccc(F)c4)no3)cn2)c1	10µM*	-6%	-22%	0%
Cc1nc(Nc2ccc(Cl)cc2Cl)sc1C(=O)Nc1ccccc1	10µM*	-13%	-16%	11%
Cc1cccc(N2CCN(C(=O)c3ccc4c(c3)OCCO4)CC2)c1C	-29%[7.66 µM]	14%[7.66 µM]	i	0%
O=C(Nc1cccc(-c2nnc(-c3ccco3)o2)c1)C(c1ccccc1)c1ccccc1	8.9µM*	11%	-9%[57.5 µM]	-2%
C=C1/C(=C\C=C2/CCC[C@@]3(C)[C@@H]([C@H](C)OCCC(C)(C)O)CC[C@@H]23)C[C@@H](O)C[C@@H]1O	·	·	·	1%
O=C(CSc1nc2c([nH]c3ccccc32)c(=O)n1-c1ccc(F)cc1)NCC1CCCO1 (stereo unspecified)	8%	2%	30%	·
N/C(=N\OC(=O)c1cccc2ccccc12)c1ccccn1	?	4µM*	-31%	10%
CC(=NCCc1c(C)[nH]c2ccc(C)cc12)C1=C(O)CC(c2ccccc2)CC1=O (stereo unspecified)	3.5µM*	?	-19%	5%
Cc1ccccc1N1CCN(C(=O)c2cc(-c3ccccc3)nc3c2cnn3C(C)C)CC1	5%	5%	i	-3%
SMILES	GLP-1R inv ag	HEK293 tox	PTHR1 agonist	GLP-1R agonist
CCN1c2ccccc2-c2nc(SCC(=O)NCc3ccc(C)cc3)ncc2S1(=O)=O	6%	5%	-4%	·
COc1cccc(NC(=O)CN(C)C(=O)c2ccc(-c3ccccc3Cl)o2)c1	8.9µM*	-6%	-42%	7%
Cc1c(C)n(CCc2ccccc2)c2ncnc(NCCCN(C)C)c12	2µM*	-27%	i	1%
COc1ccc(C2c3[nH]c4ccccc4c3CCN2Cc2ccoc2)c(F)c1 (stereo unspecified)	4.5µM*	9%	-10%	-1%
O=C(COc1cccc(NC(=O)c2cccc([N+](=O)[O-])c2)c1)c1ccc(Br)cc1	3.2µM*	-19%	-12%[57.5 µM]	-16%
Cc1ccc(C(C)C)c(OCC(=O)Nc2ccc3c(c2)nc(CN2CCCC2)n3C)c1	10µM*	?	-32%	11%
